# In PubChem BioAssay AID1159580 (chemical genetic matrix, 2015):
# Out of some 5,500 compounds screened, about 2,000 (36%) were called active. Not shown: some 18% with an inconclusive outcome. The list shows a part of the results. Unmarked numbers belong to inactive results. Cut-off read from the data, not from the text of the source: active = normalized growth mostly below about 0.91 (no sharp cut-off); inconclusive = no clear call, values can overlap the other calls; inactive = mostly above about 0.92.
# Assay: chemical genetic growth profiling, strain panel (AID 1159580);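 note: tested at 20 µM; growth read once vehicle control cultures reached saturation at 30 °C; 1 = growth at the plate median or of vehicle wells; lower values mean less growth of the strain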
# Settings: S. cerevisiae deletion strains, growth OD
# [1] = locus YAL013W, strain DEP1, stronger effect = lower value
# [2] = locus YBR229C, strain ROT2, stronger effect = lower value
# [3] = locus YDL101C, strain DUN1, stronger effect = lower value
# [4] = locus YDL134C, strain PPH21, stronger effect = lower value
# [5] = locus YDR150W, strain NUM1, stronger effect = lower value
# [6] = locus YEL061C, strain CIN8, stronger effect = lower value
# [7] = locus YGR078C, strain PAC10, stronger effect = lower value
# [8] = locus YHR030C, strain SLT2, stronger effect = lower value
# [9] = locus YHR087W, strain rtc3, stronger effect = lower value
# [10] = locus YJR043C, strain POL32, stronger effect = lower value
# [11] = locus YJR075W, strain HOC1, stronger effect = lower value
# [12] = locus YLR039C, strain RIC1, stronger effect = lower value
# [13] = locus YLR058C, strain SHM2 (second series), stronger effect = lower value
# [14] = locus YLR085C, strain ARP6, stronger effect = lower value
# [15] = locus YLR262C, strain YPT6, stronger effect = lower value
# [16] = locus YML094W, strain GIM5, stronger effect = lower value
# [17] = locus YMR219W, strain ESC1, stronger effect = lower value
# [18] = locus YMR263W, strain SAP30, stronger effect = lower value
# [19] = locus YMR307W, strain GAS1, stronger effect = lower value
# [20] = locus YNL128W, strain TEP1, stronger effect = lower value
# [21] = locus YNL153C, strain GIM3, stronger effect = lower value
# [22] = locus YNL298W, strain CLA4 (second series), stronger effect = lower value
# [23] = locus YNL322C, strain KRE1, stronger effect = lower value
# [24] = locus YNR030W, strain Alg12, stronger effect = lower value
# [25] = locus YPL055C, strain LGE1, stronger effect = lower value
# [26] = locus YPL241C, strain CIN2, stronger effect = lower value
# [27] = locus YPR135W, strain CTF4, stronger effect = lower value
structure (smiles),measurement,setting,value
O=C(Nc1ccccc1)Nc1ccc(C(F)(F)F)cc1Br,normalized growth,[1],0.968
same,normalized growth,[2],0.985
same,normalized growth,[3],1.04
same,normalized growth,[4],0.967
same,normalized growth,[5],0.957
same,normalized growth,[6],0.981
same,normalized growth,[7],0.948
same,normalized growth,[8],0.749
same,normalized growth,[9],0.941
same,normalized growth,"locus YJL187C, strain SWE1, stronger effect = lower value",0.943
same,normalized growth,[10],0.926
same,normalized growth,[11],0.906
same,normalized growth,[12],0.843
same,normalized growth,[13],0.969
same,normalized growth,[14],0.728 (active)
same,normalized growth,[15],0.948
same,normalized growth,[16],0.957
same,normalized growth,[17],0.99
same,normalized growth,[18],0.917
same,normalized growth,[19],0.54 (active)
same,normalized growth,[20],0.957
same,normalized growth,[21],0.979
same,normalized growth,[22],0.799 (active)
same,normalized growth,[23],0.995
same,normalized growth,[24],0.887
same,normalized growth,"locus YOL006C, strain TOP1, stronger effect = lower value",0.722 (active)
same,normalized growth,[25],0.842
same,normalized growth,[26],0.885
same,normalized growth,[27],0.878
O=C(Nc1cccc2ccccc12)c1ccccc1O,normalized growth,"locus YAR019C, strain CDC15, stronger effect = lower value",0.848 (active)
same,normalized growth,"locus YBL105C, strain PKC1, stronger effect = lower value",0.862 (active)
same,normalized growth,"locus YBR135W, strain CKS1, stronger effect = lower value",0.85 (active)
same,normalized growth,"locus YBR136W, strain MEC1, stronger effect = lower value",0.834 (active)
same,normalized growth,"locus YBR160W, strain CDC28, stronger effect = lower value",0.872 (active)
same,normalized growth,"locus YDL017W, strain CDC7, stronger effect = lower value",0.866 (active)
same,normalized growth,"locus YDL028C, strain MPS1, stronger effect = lower value",0.816 (active)
same,normalized growth,[3],0.93
same,normalized growth,"locus YDL108W, strain KIN28, stronger effect = lower value",0.827 (active)
same,normalized growth,"locus YDL132W, strain cdc53, stronger effect = lower value",0.834 (active)
same,normalized growth,"locus YDL214C, strain PRR2, stronger effect = lower value",0.563 (active)
same,normalized growth,"locus YDR052C, strain DBF4, stronger effect = lower value",0.83 (active)
same,normalized growth,"locus YDR054C, strain cdc34, stronger effect = lower value",0.842 (active)
same,normalized growth,"locus YDR226W, strain ADK1, stronger effect = lower value",0.856 (active)
same,normalized growth,"locus YDR477W, strain SNF1, stronger effect = lower value",0.563 (active)
same,normalized growth,"locus YER123W, strain YCK3, stronger effect = lower value",0.432 (active)
same,normalized growth,"locus YER133W, strain GLC7, stronger effect = lower value",0.524 (active)
same,normalized growth,"locus YFL009W, strain cdc4, stronger effect = lower value",0.837 (active)
same,normalized growth,"locus YFL029C, strain CAK1, stronger effect = lower value",0.845 (active)
same,normalized growth,"locus YFR003C, strain YPI1, stronger effect = lower value",0.854 (active)
same,normalized growth,"locus YFR019W, strain FAB1, stronger effect = lower value",0.781
same,normalized growth,"locus YFR028C, strain CDC14, stronger effect = lower value",0.846 (active)
same,normalized growth,"locus YGR040W, strain KSS1, stronger effect = lower value",0.557 (active)
same,normalized growth,"locus YGR052W, strain FMP48, stronger effect = lower value",0.556 (active)
same,normalized growth,"locus YGR092W, strain DBF2, stronger effect = lower value",0.324 (active)
same,normalized growth,[8],0.505 (active)
same,normalized growth,"locus YHR079C, strain IRE1, stronger effect = lower value",0.405 (active)
same,normalized growth,"locus YHR082C, strain KSP1, stronger effect = lower value",0.576 (active)
same,normalized growth,"locus YHR205W, strain SCH9, stronger effect = lower value",0.687
same,normalized growth,"locus YIL147C, strain SLN1, stronger effect = lower value",0.831 (active)
same,normalized growth,"locus YJL095W, strain BCK1, stronger effect = lower value",0.488 (active)
same,normalized growth,"locus YJL128C, strain PBS2, stronger effect = lower value",0.823
same,normalized growth,"locus YJL157C, strain FAR1, stronger effect = lower value",0.492 (active)
same,normalized growth,"locus YJR016C, strain ILV3, stronger effect = lower value",0.852 (active)
same,normalized growth,"locus YJR066W, strain TOR1 (second series), stronger effect = lower value",0.645
same,normalized growth,"locus YJR066W, strain TOR1, stronger effect = lower value",0.479 (active)
same,normalized growth,"locus YKL048C, strain ELM1, stronger effect = lower value",0.768 (active)
same,normalized growth,"locus YKL067W, strain YNK1, stronger effect = lower value",0.555 (active)
same,normalized growth,"locus YKL101W, strain HSL1, stronger effect = lower value",0.585 (active)
same,normalized growth,"locus YKL193C, strain SDS22, stronger effect = lower value",0.843 (active)
same,normalized growth,"locus YKL203C, strain TOR2, stronger effect = lower value",0.572 (active)
same,normalized growth,"locus YLR113W, strain HOG1, stronger effect = lower value",0.327 (active)
same,normalized growth,"locus YLR133W, strain CKI1, stronger effect = lower value",0.595 (active)
same,normalized growth,"locus YLR403W, strain SFP1, stronger effect = lower value",0.552 (active)
same,normalized growth,"locus YML070W, strain DAK1, stronger effect = lower value",0.519 (active)
same,normalized growth,"locus YMR001C, strain CDC5, stronger effect = lower value",0.838 (active)
same,normalized growth,"locus YMR205C, strain PFK2 (second series), stronger effect = lower value",0.53 (active)
same,normalized growth,"locus YMR277W, strain FCP1, stronger effect = lower value",0.839 (active)
same,normalized growth,"locus YNL006W, strain LST8, stronger effect = lower value",0.858 (active)
same,normalized growth,"locus YNL020C, strain ARK1, stronger effect = lower value",0.529 (active)
same,normalized growth,"locus YNL161W, strain CBK1, stronger effect = lower value",0.864 (active)
same,normalized growth,"locus YNL183C, strain NPR1, stronger effect = lower value",0.443 (active)
same,normalized growth,"locus YNL207W, strain RIO2, stronger effect = lower value",0.834 (active)
same,normalized growth,"locus YNL222W, strain SSU72, stronger effect = lower value",0.847 (active)
same,normalized growth,"locus YNL307C, strain MCK1 (second series), stronger effect = lower value",0.571 (active)
same,normalized growth,"locus YOL078W, strain AVO1, stronger effect = lower value",0.847 (active)
same,normalized growth,"locus YOL136C, strain PFK27, stronger effect = lower value",0.533 (active)
same,normalized growth,"locus YOR061W, strain CKA2, stronger effect = lower value",0.608 (active)
same,normalized growth,"locus YOR119C, strain RIO1, stronger effect = lower value",0.549 (active)
same,normalized growth,"locus YOR231W, strain MKK1, stronger effect = lower value",0.426 (active)
same,normalized growth,"locus YOR329C, strain SCD5, stronger effect = lower value",0.857 (active)
same,normalized growth,"locus YPL031C, strain PHO85, stronger effect = lower value",0.526 (active)
same,normalized growth,"locus YPL153C, strain RAD53, stronger effect = lower value",0.52 (active)
same,normalized growth,"locus YPL204W, strain HRR25, stronger effect = lower value",0.52 (active)
same,normalized growth,"locus YPL209C, strain IPL1, stronger effect = lower value",0.86 (active)
same,normalized growth,"locus YPL256C, strain CLN2, stronger effect = lower value",0.547 (active)
same,normalized growth,"locus YPR025C, strain CCL1, stronger effect = lower value",0.855 (active)
same,normalized growth,"locus YPR106W, strain ISR1, stronger effect = lower value",0.896
same,normalized growth,"locus YPR111W, strain DBF20, stronger effect = lower value",0.884
same,normalized growth,"strain NNK1, stronger effect = lower value",0.87 (active)
same,normalized growth,"strain TSCII, stronger effect = lower value",0.833 (active)
CC(=O)Nc1ccc(C(F)(F)F)cc1Br,normalized growth,[1],1
same,normalized growth,[2],1.01
same,normalized growth,[3],0.979
same,normalized growth,[4],0.98
same,normalized growth,[5],0.862
same,normalized growth,[6],0.967
same,normalized growth,[7],0.993
same,normalized growth,[8],0.896
same,normalized growth,[9],1.05
same,normalized growth,[10],0.932
same,normalized growth,[11],0.99
same,normalized growth,[12],1
same,normalized growth,[13],0.972
same,normalized growth,[14],0.933
same,normalized growth,[15],1
same,normalized growth,[16],0.996
same,normalized growth,[17],0.999
same,normalized growth,[18],0.965
same,normalized growth,[19],1.06
same,normalized growth,[20],0.964
same,normalized growth,[21],0.994
same,normalized growth,[22],0.957
same,normalized growth,[23],0.989
same,normalized growth,[24],0.993
same,normalized growth,[25],1.05
same,normalized growth,[26],1
same,normalized growth,[27],0.897
NC(=NCCCC(N)C(=O)O)N[N+](=O)[O-] (stereo not given),normalized growth,"locus YAL040C, strain CLN3, stronger effect = lower value",0.999
same,normalized growth,"locus YCL061C, strain MRC1 (second series), stronger effect = lower value",1
same,normalized growth,"locus YDR363W, strain ESC2, stronger effect = lower value",1.03
same,normalized growth,"locus YER002W, strain NOP16, stronger effect = lower value",1
same,normalized growth,"locus YGR229C, strain SMI1, stronger effect = lower value",1.02
same,normalized growth,[11],1.02
same,normalized growth,[18],1
same,normalized growth,[19],1
same,normalized growth,[20],1.02
same,normalized growth,"locus YNL175C, strain NOP13, stronger effect = lower value",1
same,normalized growth,"locus YNL197C, strain WHI3, stronger effect = lower value",1.01
same,normalized growth,"locus YNL224C, strain SQS1, stronger effect = lower value",1.01
same,normalized growth,"locus YOR083W, strain WHI5 (second series), stronger effect = lower value",1.02
